Composite z-score data for 36 compounds are collected here from PubChem BioAssay.

The target of the first test is Fibroblast growth factor 10 (Homo sapiens) (UniProt O15520). Kind of test: compounds binding fibroblast growth factor 10 – biochemical, small-molecule microarray, 635 nm fluorescence, primary screen (AID 1102). The conditions noted are these: FGF10 binding, fluorescence 635 nm, higher = more signal.
Fibroblast growth factor 10 (Homo sapiens), sequence (O15520 whole entry, looked up): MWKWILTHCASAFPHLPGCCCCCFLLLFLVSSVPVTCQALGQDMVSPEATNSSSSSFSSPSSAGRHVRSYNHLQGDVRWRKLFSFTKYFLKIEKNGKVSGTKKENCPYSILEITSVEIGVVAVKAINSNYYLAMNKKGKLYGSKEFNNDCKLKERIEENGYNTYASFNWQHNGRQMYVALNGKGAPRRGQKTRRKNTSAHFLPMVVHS
Compound `CCOC(=O)C[C@H]1[C@H](OC(=O)c2ccccc2-c2ccccc2)[C@@H](NC(=O)c2ccc3ccccc3n2)c2cc(OCCCO)ccc2N1C(=O)Cc1ccc(OC)cc1` returned a composite z-score of 0.463.

`CC(C)c1ccc(NN2C(C(O)c3ccc(C#N)cc3)C=CC3C(=O)N(c4ccccc4)C(=O)C32)cc1` (stereo unspecified) had a composite z-score of 0.98.

`CCC#CCN(Cc1ccccc1Br)[C@H](/C=C/C1CC1)[C@@H](O)Cc1ccccc1` gave a composite z-score of -0.924.

`C=C[C@@H](OC)[C@H](OC(=O)Nc1ccc(OC)cc1)c1ccc(O)c(F)c1` registered a composite z-score of -0.076.

In the case of `C=CCC(OC(C)=O)[C@@H]1[C@@H](N(Cc2ccc(-c3cccc(C(F)(F)F)c3)o2)C(=O)c2ccc(-c3ccccc3)cc2)c2cc(OCCCO)ccc2N1C(=O)Cc1ccc2ccccc2c1` (stereo partly specified), the composite z-score is -0.186.

In turn, `CCOC(=O)C1=C[C@@H](c2ccccc2)N(S(=O)(=O)c2ccc(C)cc2)[C@H]1c1ccc(OC)cc1` yielded a composite z-score of 0.957.

Compound `CS(=O)(=O)CCOC(=O)C1=CC(CCCO)=CC(c2ccc(CN3CCCC3)cc2)N(Cc2sc3ccccc3c2Cl)C=C1C(=O)OCCS(C)(=O)=O` (stereo unspecified) registered a composite z-score of 1.34.

On to `CCOC(=O)C[C@H]1[C@H](OC(=O)Cc2ccc3c(c2)OCO3)[C@@H](NC(=O)c2ccc3ccccc3n2)c2cc(OCCCO)ccc2N1C(=O)c1ccc2ccccc2n1`, for which the composite z-score stood at 0.813.

Take `C=CCC(OC(C)=O)[C@@H]1[C@@H](N(Cc2ccc(-c3ccccc3)cc2)C(=O)c2ccc(-c3ccccc3)cc2)c2cc(OCCCO)ccc2N1C(=O)c1ccc2ccccc2c1` (stereo partly specified): the composite z-score is -0.015.

In the case of `Cc1ccc(NN2C(C(O)c3c(F)cccc3Cl)C=CC3C(=O)N(C4CCCCC4)C(=O)C32)cc1` (stereo unspecified), the composite z-score amounted to 0.425.

Compound `CN(C)C(=O)[C@]1(Cc2ccccc2CN=[N+]=[N-])N=C(c2ccc(OCCCO)cc2)O[C@@H]1c1ccccc1` registered a composite z-score of 0.647.

Turning to `Cc1ccc(S[C@]2(C(=O)O)CC(=O)N(C3CCCCC3)[C@@H]2c2ccc(CO)cc2I)cc1`, the composite z-score came out at 1.27.

`CCOC(=O)C[C@H]1[C@H](OC(=O)c2cc3ccccc3oc2=O)[C@@H](NC(=O)CC(C)C)c2cc(OCCCO)ccc2N1C(=O)c1ccc2ccccc2n1` displayed a composite z-score of 1.32.

The compound `CCOC(=O)C[C@H]1[C@H](OC(=O)c2ccc(-c3ccccc3)cc2)[C@@H](NC(=O)CC(C)C)c2cc(OCCCO)ccc2N1C(=O)c1ccc2ccccc2n1` had a composite z-score of 0.636.

Compound `CCOC(=O)C[C@H]1[C@H](OC(=O)c2ccc(C(=O)c3ccccc3)cc2)[C@@H](NC(=O)c2ccc3ccccc3n2)c2cc(OCCCO)ccc2N1C(=O)Cc1ccc(OC)cc1` displayed a composite z-score of 0.0466.

Compound `COc1ccc([Si](C)(C)[C@@H]2[C@@H](CC(=O)N(CCO)Cc3ccccc3)O[C@]3(C(=O)N(Cc4cccc(N5CCCCC5=O)c4)c4ccccc43)[C@H]2C)cc1` registered a composite z-score of 0.883.

Regarding `COC(=O)[C@]1(CCS(=O)(=O)c2ccccc2)N=C(c2ccc(OCCCO)cc2)O[C@@H]1c1ccccc1N=[N+]=[N-]`, the composite z-score was 1.3.

The compound `COC(=O)[C@@]1(Cc2ccccc2)[C@H]2c3cc(C(=O)N4CCCC4)n(CCc4ccccn4)c3C[C@H]2CN1C(=O)c1ccccc1` displayed a composite z-score of 0.874.

The compound `CCCN1C(=O)[C@@]2(Cc3ccccc31)N=C(c1ccc(OCCCO)cc1)O[C@H]2c1ccccc1` had a composite z-score of 0.988.

With `COC(=O)[C@@]1(Cc2ccc(F)cc2)[C@H]2c3cc(C(=O)N(C)C)n(Cc4ccc(OC(F)(F)F)cc4)c3C[C@H]2CN1C(=O)c1ccccc1`, the composite z-score turned out to be 0.251.

In turn, `CC(=O)N1CC2(CC2)CC1c1ccccc1` (stereo unspecified) came in with a composite z-score of 0.281.

`CC(C)[Si](C#CCCCC#N)(O[C@H](c1ccccc1)c1cn(Cc2ccccc2)nn1)C(C)C` came in with a composite z-score of 1.01.

In the case of `COCCOC(=O)N1C(=O)[C@@]2(c3cc(C#CC4(O)CCCCCC4)ccc31)[C@H](c1ccc(O)cc1)N1[C@H](c3ccccc3)[C@H](c3ccccc3)OC(=O)[C@H]1[C@@H]2C(=O)N1CCN(c2ncccn2)CC1`, the composite z-score worked out at 0.425.

For the compound `CC1=C2[C@@H](CCc3ccccc3)OB(O)C[C@@H]2[C@@H]2C(=O)N(Cc3ccccc3)C(=O)[C@@H]2C1`, the composite z-score was 0.631.

Take `CCOC(=O)C[C@H]1[C@H](OC(=O)Cc2ccc3c(c2)OCO3)[C@@H](NC(=O)C2CCCCC2)c2cc(OCCCO)ccc2N1C(=O)c1ccccc1`: the composite z-score was 0.27.

Turning to `COCCCNC(=O)[C@@]1(CCC(=O)OC(C)(C)C)N=C(c2ccc(OCCCO)cc2)O[C@H]1c1ccccc1N=[N+]=[N-]`, the composite z-score turned out to be 1.23.

In turn, `[N-]=[N+]=Nc1ccccc1C[C@]1(C(=O)NCC(O)CO)COC(c2ccc(OCCCO)cc2)=N1` (stereo partly specified) gave a composite z-score of -0.582.

Consider `CCCC[C@@H](O)C1=C(COC)C[C@H]2C(=O)N(C)C(=O)[C@H]2[C@H]1CO`, for which the composite z-score turned out to be 0.0965.

Compound `CCCCCCc1nc(Cc2cc(OC)c(OC)c(OC)c2)cc2c1[Si](C(C)C)(C(C)C)OC2` yielded a composite z-score of 0.124.

A further test concerns glycogen synthase kinase-3 (GSK3A per assay name; protocol says GSK3B). Nature of the test: compounds binding glycogen synthase kinase-3 – biochemical, small-molecule microarray, 635 nm fluorescence, GSK3A, primary screen (AID 1103). Also: the record names both GSK3A and GSK3B. The following applies: fluorescence 635 nm, higher = more signal.
Consider `N#Cc1ccc(NN2C(C(O)c3ccc(Br)cc3)C=CC3C(=O)N(c4ccccc4)C(=O)C32)cc1` (stereo unspecified), for which the composite z-score was determined as 0.648.

`CC1CC/C=C\[C@H]2OC34C=CCN(c5ccc(Cl)cc5)C(=O)[C@H]3N(C(C)CO)C(=O)[C@]4(C)C2C(=O)O1` (stereo partly specified) showed a composite z-score of -0.793.

`CO[C@H]1O[C@H](CO)[C@@H](OC(=O)Nc2ccc(Br)cc2)[C@@H]2OC(=O)[C@@H](Cc3ccccc3)C/C=C/C[C@H](Cc3ccccc3)C(=O)O[C@@H]12` had a composite z-score of 0.602.

`CCOC(=O)C[C@H]1[C@H](OC(=O)c2cc3ccccc3oc2=O)[C@@H](NC(=O)c2ccccc2)c2cc(OCCCO)ccc2N1C(=O)c1ccccc1` yielded a composite z-score of 0.775.

For the compound `O=C1OCCC=C[C@H]2OC34C=CCN(c5ccc6ccccc6c5)C(=O)[C@H]3N(CCCO)C(=O)[C@@H]4C12` (stereo partly specified), the composite z-score was -2.21.

As to `O=C1C2C=CC(C(O)C3CC=CCC3)N(Nc3ccccc3)C2C(=O)N1c1ccccc1` (stereo unspecified), the composite z-score was 0.466.

Compound `Cc1ccc(S[C@]2(C(=O)NC(C)C)CC(=O)N(Cc3cc(C(F)(F)F)cc(C(F)(F)F)c3)[C@@H]2c2ccc(CO)cc2)cc1` came in with a composite z-score of -1.27.

In turn, `CCOC(=O)C[C@H]1[C@H](OC(=O)c2ccccc2-c2ccccc2)[C@@H](NC(=O)c2ccc3ccccc3n2)c2cc(OCCCO)ccc2N1C(=O)Cc1ccc(OC)cc1` registered a composite z-score of 0.0131.

`CC(C)c1ccc(NN2C(C(O)c3ccc(C#N)cc3)C=CC3C(=O)N(c4ccccc4)C(=O)C32)cc1` (stereo unspecified) yielded a composite z-score of 0.888.

On to `CCC#CCN(Cc1ccccc1Br)[C@H](/C=C/C1CC1)[C@@H](O)Cc1ccccc1`, for which the composite z-score is -0.0916.

Compound `C=C[C@@H](OC)[C@H](OC(=O)Nc1ccc(OC)cc1)c1ccc(O)c(F)c1` gave a composite z-score of -0.242.

Compound `C=CCC(OC(C)=O)[C@@H]1[C@@H](N(Cc2ccc(-c3cccc(C(F)(F)F)c3)o2)C(=O)c2ccc(-c3ccccc3)cc2)c2cc(OCCCO)ccc2N1C(=O)Cc1ccc2ccccc2c1` (stereo partly specified) came in with a composite z-score of -1.22.

Turning to `CCOC(=O)C1=C[C@@H](c2ccccc2)N(S(=O)(=O)c2ccc(C)cc2)[C@H]1c1ccc(OC)cc1`, the composite z-score stood at 0.938.

Take `CS(=O)(=O)CCOC(=O)C1=CC(CCCO)=CC(c2ccc(CN3CCCC3)cc2)N(Cc2sc3ccccc3c2Cl)C=C1C(=O)OCCS(C)(=O)=O` (stereo unspecified): the composite z-score came to 1.33.

Consider `CCOC(=O)C[C@H]1[C@H](OC(=O)Cc2ccc3c(c2)OCO3)[C@@H](NC(=O)c2ccc3ccccc3n2)c2cc(OCCCO)ccc2N1C(=O)c1ccc2ccccc2n1`, for which the composite z-score was 0.495.

`C=CCC(OC(C)=O)[C@@H]1[C@@H](N(Cc2ccc(-c3ccccc3)cc2)C(=O)c2ccc(-c3ccccc3)cc2)c2cc(OCCCO)ccc2N1C(=O)c1ccc2ccccc2c1` (stereo partly specified) showed a composite z-score of -0.0147.

As to `Cc1ccc(NN2C(C(O)c3c(F)cccc3Cl)C=CC3C(=O)N(C4CCCCC4)C(=O)C32)cc1` (stereo unspecified), the composite z-score stood at 1.3.

As for `CN(C)C(=O)[C@]1(Cc2ccccc2CN=[N+]=[N-])N=C(c2ccc(OCCCO)cc2)O[C@@H]1c1ccccc1`, the composite z-score came to 0.497.

Turning to `Cc1ccc(S[C@]2(C(=O)O)CC(=O)N(C3CCCCC3)[C@@H]2c2ccc(CO)cc2I)cc1`, the composite z-score was found to be 0.797.

`CCOC(=O)C[C@H]1[C@H](OC(=O)c2cc3ccccc3oc2=O)[C@@H](NC(=O)CC(C)C)c2cc(OCCCO)ccc2N1C(=O)c1ccc2ccccc2n1` registered a composite z-score of 0.998.

The compound `CCOC(=O)C[C@H]1[C@H](OC(=O)c2ccc(-c3ccccc3)cc2)[C@@H](NC(=O)CC(C)C)c2cc(OCCCO)ccc2N1C(=O)c1ccc2ccccc2n1` yielded a composite z-score of 0.0685.

`CCOC(=O)C[C@H]1[C@H](OC(=O)c2ccc(C(=O)c3ccccc3)cc2)[C@@H](NC(=O)c2ccc3ccccc3n2)c2cc(OCCCO)ccc2N1C(=O)Cc1ccc(OC)cc1`: the composite z-score stood at 0.354.

For the compound `COc1ccc([Si](C)(C)[C@@H]2[C@@H](CC(=O)N(CCO)Cc3ccccc3)O[C@]3(C(=O)N(Cc4cccc(N5CCCCC5=O)c4)c4ccccc43)[C@H]2C)cc1`, the composite z-score came to 0.1.

The compound `COC(=O)[C@]1(CCS(=O)(=O)c2ccccc2)N=C(c2ccc(OCCCO)cc2)O[C@@H]1c1ccccc1N=[N+]=[N-]` came in with a composite z-score of 1.3.

Compound `COC(=O)[C@@]1(Cc2ccccc2)[C@H]2c3cc(C(=O)N4CCCC4)n(CCc4ccccn4)c3C[C@H]2CN1C(=O)c1ccccc1` came in with a composite z-score of 1.14.

As for `CCCN1C(=O)[C@@]2(Cc3ccccc31)N=C(c1ccc(OCCCO)cc1)O[C@H]2c1ccccc1`, the composite z-score was determined as 1.23.

In turn, `COC(=O)[C@@]1(Cc2ccc(F)cc2)[C@H]2c3cc(C(=O)N(C)C)n(Cc4ccc(OC(F)(F)F)cc4)c3C[C@H]2CN1C(=O)c1ccccc1` displayed a composite z-score of 0.22.

Turning to `CC(=O)N1CC2(CC2)CC1c1ccccc1` (stereo unspecified), the composite z-score came to 0.152.

Consider `CC(C)[Si](C#CCCCC#N)(O[C@H](c1ccccc1)c1cn(Cc2ccccc2)nn1)C(C)C`, for which the composite z-score worked out at 1.15.

As to `COCCOC(=O)N1C(=O)[C@@]2(c3cc(C#CC4(O)CCCCCC4)ccc31)[C@H](c1ccc(O)cc1)N1[C@H](c3ccccc3)[C@H](c3ccccc3)OC(=O)[C@H]1[C@@H]2C(=O)N1CCN(c2ncccn2)CC1`, the composite z-score worked out at 0.788.

Regarding `CC1=C2[C@@H](CCc3ccccc3)OB(O)C[C@@H]2[C@@H]2C(=O)N(Cc3ccccc3)C(=O)[C@@H]2C1`, the composite z-score turned out to be 0.717.

With `CCOC(=O)C[C@H]1[C@H](OC(=O)Cc2ccc3c(c2)OCO3)[C@@H](NC(=O)C2CCCCC2)c2cc(OCCCO)ccc2N1C(=O)c1ccccc1`, the composite z-score is -0.0848.
